Measured values from PubChem BioAssay (EPA / NIEHS).
The source made the active and inactive calls. Rule for the calls: active = hit-call score of the fitted dose curve at least 0.9, where 1 is the maximum; inactive = score below 0.9.

Columns and labels:
[1] = BSK_BE3C_SRB: Viability Assessment in the BioMAP Diversity Plus: BE3C Assay (AID 2283028); details: primary human bronchial epithelial cells
In short: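 Cytotoxicity read-out: SRB (0.1%) staining of TCA-fixed (10%) human lung bronchial epithelial cells, absorbance 560 nm, 24 h post-dosing. Curves fitted both directions relative to DMSO.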

[2] = read-out: Thrombomodulin, THBD (gene 7056); experiment: BSK_3C_Thrombomodulin: BioMAP Diversity Plus: 3C Assay for Thrombomodulin Biomarker Activity (AID 2283029); details: primary human endothelial cells (HUVEC); actives raise or lower the signal
In short: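 Human umbilical vein endothelial cells were exposed to chemicals for 24 h; cell-surface thrombomodulin quantified by ELISA, with bidirectional fitting against DMSO baseline.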

[3] = read-out: Urokinase-type plasminogen activator receptor (uPAR), PLAUR (gene 5329); experiment: BSK_4H_uPAR: BioMAP Diversity Plus: 4H Assay for Urokinase-type plasminogen activator receptor (uPAR) Biomarker Activity (AID 2283030); details: primary human endothelial cells (HUVEC); actives raise or lower the signal
In short: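 uPAR level read by ELISA on HUVEC cultures (BioMAP 4H) 24 h post-dosing, analyzed for gain or loss relative to DMSO. Parallel SRB staining assessed overt cytotoxicity.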

[4] = read-out: Vascular endothelial growth factor receptor 2 (Homo sapiens) (UniProt P35968); experiment: BSK_4H_VEGFRII: BioMAP Diversity Plus: 4H Assay for Vascular endothelial growth factor receptor 2 (VEGFR2) Biomarker Activity (AID 2283031); details: primary human endothelial cells (HUVEC); actives raise or lower the signal
In short: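 Measured by ELISA after 24 h of compound treatment: VEGFR2 on primary human umbilical vein endothelial cells, fitted in both directions relative to DMSO. Parallel cultures received SRB staining (560 nm) for overt cytotoxicity.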

[5] = read-out: Vascular cell adhesion molecule 1 (VCAM1), VCAM1 (gene 7412); experiment: BSK_4H_VCAM1: BioMAP Diversity Plus: 4H Assay for Vascular cell adhesion molecule 1 (VCAM1) Biomarker Activity (AID 2283033); details: primary human endothelial cells (HUVEC); actives raise or lower the signal
In short: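 Primary human umbilical vein endothelial cells, 4H stimulation system, treated for 24 h; cell-surface VCAM-1 quantified by ELISA. Bidirectional fitting against DMSO; cytotoxicity tracked by SRB total-protein staining in parallel cultures.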

[6] = read-out: Interferon-gamma inducible Protein 10 (IP10), CXCL10 (gene 3627); experiment: BSK_BE3C_IP10: BioMAP Diversity Plus: BE3C Assay for Interferon-gamma inducible Protein 10 (IP10) Biomarker Activity (AID 2283034); details: primary human bronchial epithelial cells; actives raise or lower the signal
In short: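 Primary human bronchial epithelial cells, with IP-10 measured by ELISA 24 hours after chemical dosing. Bidirectional fit against DMSO; cytotoxicity checked by SRB total protein staining in parallel cultures.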

[7] = read-out: Monokine induced gamma interferon (MIG), CXCL9 (gene 4283); experiment: BSK_BE3C_MIG: BioMAP Diversity Plus: BE3C Assay for Monokine induced gamma interferon (MIG) Biomarker Activity (AID 2283035); details: primary human bronchial epithelial cells; actives raise or lower the signal
In short: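 ELISA read-out of MIG in human lung bronchial epithelial primary cultures, 24 h post-dosing. Bidirectional curve fit vs DMSO baseline.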

[8] = read-out: Transforming growth factor beta 1 (TGFb1), TGFB1 (gene 7040); experiment: BSK_BE3C_TGFb1: BioMAP Diversity Plus: BE3C Assay for Transforming growth factor beta 1 (TGFb1) Biomarker Activity (AID 2283036); details: primary human bronchial epithelial cells; actives raise or lower the signal
In short: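 Primary human bronchial epithelial cells dosed with chemical; TGF-b1 measured by ELISA 24 h after dosing. Bidirectional curve fitting against DMSO negative control; SRB total-protein staining in parallel cultures gauged cytotoxicity.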

[9] = read-out: Plasminogen activator inhibitor-1 (PAI1), SERPINE1 (gene 5054); experiment: BSK_BE3C_PAI1: BioMAP Diversity Plus: BE3C Assay for Plasminogen activator inhibitor-1 (PAI1) Biomarker Activity (AID 2283037); details: primary human bronchial epithelial cells; actives raise or lower the signal
In short: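 Primary human bronchial epithelial cells (BE3C system) exposed 24 h; PAI-1 quantified by ELISA. Parallel sulforhodamine B staining of total protein flags cytotoxicity. Bidirectional fit versus DMSO.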

[10] = read-out: urokinase plasminogen activator (uPA), PLAU (gene 5328); experiment: BSK_BE3C_uPA: BioMAP Diversity Plus: BE3C Assay for urokinase plasminogen activator (uPA) Biomarker Activity (AID 2283038); details: primary human bronchial epithelial cells; actives raise or lower the signal
In short: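 ELISA for uPA on human primary bronchial epithelial cultures 24 h post-treatment, gain or loss against DMSO. Parallel SRB staining (0.1% after 10% TCA fixation, 560 nm) assessed overt cytotoxicity.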

[11] = read-out: Urokinase-type plasminogen activator receptor (uPAR), PLAUR (gene 5329); experiment: BSK_BE3C_uPAR: BioMAP Diversity Plus: BE3C Assay for Urokinase-type plasminogen activator receptor (uPAR) Biomarker Activity (AID 2283039); details: primary human bronchial epithelial cells; actives raise or lower the signal
In short: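 Primary human bronchial epithelial cells dosed for 24 h; uPAR quantified by ELISA with bidirectional fitting against DMSO. Overt cytotoxicity assessed in parallel cultures by SRB total-protein staining (0.1% SRB, 560 nm).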

[12] = read-out: Interleukin-6 (IL6), IL6 (gene 3569); experiment: BSK_CASM3C_IL6: BioMAP Diversity Plus: CASM3C Assay for Interleukin-6 (IL6) Biomarker Activity for (AID 2283040); details: primary human coronary artery smooth muscle cells; actives raise or lower the signal
[13] = read-out: Tissue plasminogen activator (tPA), PLAT (gene 5327); experiment: BSK_BE3C_tPA: BioMAP Diversity Plus: BE3C Assay for Tissue plasminogen activator (tPA) Biomarker Activity (AID 2283041); details: primary human bronchial epithelial cells; actives raise or lower the signal
In short: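 Primary human bronchial epithelial cells in the BE3C system, exposed to compound for 24 h. tPA was quantified by ELISA; DMSO served as baseline, with gain or loss of signal fitted. Cytotoxicity checked in parallel cultures by SRB total-protein staining.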

[14] = read-out: Interleukin-8 (IL8), CXCL8 (gene 3576); experiment: BSK_CASM3C_IL8: BioMAP Diversity Plus: CASM3C Assay for Interleukin-8 (IL8) Biomarker Activity (AID 2283042); details: primary human coronary artery smooth muscle cells; actives raise or lower the signal;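 note: IL-8 protein level quantified by ELISA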
[15] = read-out: Human Leukocyte Antigen - DR isotype (HLADR), HLA-DRA (gene 3122); experiment: BSK_CASM3C_HLADR: BioMAP Diversity Plus: CASM3C Assay for Human Leukocyte Antigen - DR isotype (HLADR) Biomarker Activity (AID 2283043); details: primary human coronary artery smooth muscle cells; actives raise or lower the signal;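 note: cell-surface HLA-DR protein level quantified by ELISA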
[16] = read-out: Macrophage colony-stimulating factor (MCSF), CSF1 (gene 1435); experiment: BSK_CASM3C_MCSF: BioMAP Diversity Plus: CASM3C Assay for Macrophage colony-stimulating factor (MCSF) Biomarker Activity (AID 2283044); details: primary human coronary artery smooth muscle cells; actives raise or lower the signal;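 note: M-CSF protein amount quantified by ELISA after 24 h exposure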
[17] = read-out: Low-density lipoprotein receptor (LDLR), LDLR (gene 3949); experiment: BSK_CASM3C_LDLR: BioMAP Diversity Plus: CASM3C Assay for Low-density lipoprotein receptor (LDLR) Biomarker Activity (AID 2283045); details: primary human coronary artery smooth muscle cells; actives raise or lower the signal;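 note: LDLR protein level on the cell surface quantified by ELISA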
[18] = read-out: Monocyte Chemoattractant Protein-1 (MCP1), CCL2 (gene 6347); experiment: BSK_CASM3C_MCP1: BioMAP Diversity Plus: CASM3C Assay for Monocyte Chemoattractant Protein-1 (MCP1) Biomarker Activity (AID 2283046); details: primary human coronary artery smooth muscle cells; actives raise or lower the signal;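 note: MCP-1 level quantified by ELISA 24 h after dosing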
[19] = BSK_CASM3C_Proliferation: Cell Proliferation Assessment in the BioMAP Diversity Plus: CASM3C Assay (AID 2283047); details: primary human coronary artery smooth muscle cells;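 note: sulforhodamine B total protein stain as relative cell number at 560 nm; sub-confluent cells exposed 48 h before staining; fitted both ways against DMSO so gain or loss of cell number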
[20] = read-out: Human Leukocyte Antigen - DR isotype (HLADR), HLA-DRA (gene 3122); experiment: BSK_BE3C_HLADR: BioMAP Diversity Plus: BE3C Assay for Human Leukocyte Antigen - DR isotype (HLADR) Biomarker Activity (AID 2283032); details: primary human bronchial epithelial cells; actives raise or lower the signal
In short: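 Human primary bronchial epithelial cells (BE3C system) exposed to compound for 24 hours; cell-surface HLA-DR measured by ELISA, fitted bidirectionally relative to DMSO. Total protein by SRB in parallel cultures tracked cytotoxicity.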

Measured: AC50

O=C(O)c1c(Cl)ccc2cc(Cl)cnc12
inactive: [1] | [2] | [3] | [4] | [5] | [6] | [7] | [8] | [9] | [10] | [11] | [12] | [13] | [14] | [15] | [16] | [17] | [18] | [19]

Clc1nc(Cl)nc(Nc2ccccc2Cl)n1
active: [11] 0.293 µM
inactive: [1] | [2] | [3] | [4] | [20] | [5] | [6] | [7] | [8] | [9] | [10] | [12] | [14] | [15] | [16] | [17] | [18] | [19]

CCOC(=O)C(C)OC(=O)c1cc(Oc2ccc(C(F)(F)F)cc2Cl)ccc1[N+](=O)[O-] (stereo unspecified)
inactive: [1] | [2] | [4] | [5] | [6] | [7] | [8] | [9] | [10] | [11] | [12] | [13] | [14] | [15] | [17] | [19]
active: [20] 29.7 µM | [16] 0.989 µM | [18] 8.51 µM

COP(=S)(OC)Oc1ccc([N+](=O)[O-])c(C)c1
inactive: [1] | [2] | [3] | [4] | [5] | [6] | [7] | [8] | [9] | [10] | [11] | [12] | [14] | [15] | [16] | [17] | [18] | [19]

CCN(CC)c1nc(C)cc(OP(=S)(OC)OC)n1
inactive: [1] | [2] | [3] | [4] | [5] | [6] | [7] | [8] | [9] | [10] | [11] | [12] | [14] | [16] | [17] | [18] | [19]
active: [15] 11.8 µM

Cc1cnc(C2=NC(C)(C(C)C)C(=O)N2)c(C(=O)O)c1 (stereo unspecified)
inactive: [1] | [2] | [3] | [4] | [20] | [5] | [6] | [7] | [9] | [10] | [11] | [12] | [13] | [14] | [15] | [16] | [17] | [18] | [19]
active: [8] 4.93 µM

CCOc1nc(F)cc2nc(S(=O)(=O)Nc3c(Cl)cccc3Cl)nn12
inactive: [1] | [2] | [3] | [4] | [5] | [7] | [8] | [10] | [11] | [12] | [14] | [15] | [16] | [17] | [18] | [19]
active: [20] 27.9 µM | [6] 31.4 µM | [9] 20.9 µM

Clc1cccc(C(Cl)(Cl)Cl)n1
inactive: [1] | [2] | [3] | [4] | [5] | [6] | [7] | [8] | [9] | [10] | [11] | [12] | [13] | [14] | [15] | [16] | [17] | [18] | [19]

O=C1C2CC=CCC2C(=O)N1SC(Cl)(Cl)Cl (stereo unspecified)
inactive: [1] | [2] | [4] | [5] | [11] | [17]
active: [6] 11.9 µM | [7] 13.5 µM | [8] 12.7 µM | [9] 12.4 µM | [10] 11.5 µM | [12] 30.9 µM | [13] 11.4 µM | [14] 31.7 µM | [15] 13.4 µM | [16] 28.9 µM | [18] 31.7 µM | [19] 7.03 µM

CCCCC(O)(Cn1cncn1)c1ccc(Cl)cc1Cl (stereo unspecified)
active: [6] 26.8 µM
inactive: [1] | [2] | [4] | [5] | [7] | [8] | [9] | [10] | [11] | [12] | [13] | [14] | [15] | [16] | [17] | [18] | [19]

CC(C)Oc1cccc(NC(=O)c2ccccc2C(F)(F)F)c1
inactive: [1] | [2] | [4] | [20] | [5] | [6] | [7] | [8] | [9] | [10] | [11] | [12] | [14] | [15] | [16] | [17] | [18] | [19]

COCC(C)N(C(=O)CCl)c1c(C)csc1C (stereo unspecified)
inactive: [1] | [2] | [4] | [5] | [6] | [7] | [8] | [9] | [10] | [11] | [12] | [13] | [14] | [15] | [16] | [17] | [18] | [19]

CCSC(=O)N1CCCCCC1
inactive: [1] | [2] | [4] | [5] | [6] | [7] | [8] | [9] | [10] | [11] | [12] | [14] | [15] | [16] | [17] | [18] | [19]

COc1cc(OC)nc(NC(=O)NS(=O)(=O)c2ncccc2OCC(F)(F)F)n1
inactive: [1] | [2] | [4] | [5] | [6] | [7] | [8] | [9] | [10] | [11] | [12] | [13] | [14] | [15] | [16] | [17] | [18] | [19]

CS(=O)(=O)c1cc(C(F)(F)F)ccc1C(=O)c1cnoc1C1CC1
inactive: [1] | [2] | [4] | [20] | [5] | [7] | [8] | [9] | [10] | [11] | [12] | [14] | [15] | [16] | [17] | [18] | [19]
active: [6] 4.13 µM
